Results published in the supplement of paper PMC7695840.
Counter-ions that a name gives are not always drawn.

What was measured:
[1] = tested on: Staphylococcus aureus MW2 delta-mecA (mecA-); test: normalized GFP fluorescence (growth of mecA- strain) (fraction of control range); higher = more growth of mecA- strain; settings: compound concentration: 150 uM; cefoxitin: subinhibitory; fluorescent label: GFP
Summary of the method: (§1)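 A 1:1 mix of pre-induced S. aureus MW2 cells, DsRed-labeled with the gene and GFP-labeled without it, was grown in LB with a daily-set subinhibitory antibiotic dose on 150 μM compound (1.5% DMSO) in 1536-well plates, single replicate. Growth lasted 20 h at 37 °C, 90% humidity, without shaking, and DsRed (540/590) and GFP (485/520) were then read. Channels were scaled per plate to single-strain control medians, and plates with high untreated ratios and rows with DsRed/GFP >10 were removed.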

[2] = tested on: Staphylococcus aureus MW2 (mecA+); test: normalized DsRed fluorescence (growth of mecA+ strain) (fraction of control range); higher = more growth of mecA+ strain; settings: compound concentration: 150 uM; cefoxitin: subinhibitory; fluorescent label: DsRed
Summary of the method: as §1

Compound	normalized GFP fluorescence [1]	normalized DsRed fluorescence [2]
CCN(C(=O)c1c(O)c2c(Cl)cccc2n(C)c1=O)c1ccccc1	0.0925	0.805
O=C1c2cccc3c2[C@H](CCC3)CN1[C@@H]1CN2CCC1CC2 [Palonosetron HCl]	0.203	0.709
COc1ccc2c3c1O[C@H]1C[C@@H](O)C=C[C@@]31CCN(C)C2	0.508	0.677
CC(C)[N+](C)(CCOC(=O)C1c2ccccc2Oc2ccccc21)C(C)C	0.295	0.691
CCCC1O[C@@H]2C[C@H]3[C@@H]4CCC5=CC(=O)C=C[C@]5(C)[C@H]4[C@@H](O)C[C@]3(C)[C@]2(C(=O)CO)O1 (stereo partly drawn)	0.226	1.12
COc1cc2nccc(Oc3ccc(NC(=O)NC4CC4)c(Cl)c3)c2cc1C(N)=O [E7080 (Lenvatinib)]	0.528	0.638
NC[C@@H]1O[C@H](O[C@H]2[C@@H](O)[C@H](O[C@@H]3[C@@H](O)[C@H](N)C[C@H](N)[C@H]3O[C@H]3O[C@H](CN)[C@@H](O)[C@H](O)[C@H]3N)O[C@@H]2CO)[C@H](N)[C@@H](O)[C@@H]1O	0.217	0.718
NS(=O)(=O)c1cc2c(cc1C(F)(F)F)NC(Cc1ccccc1)NS2(=O)=O (stereo not drawn)	0.428	0.653
CCCc1cc(C(N)=S)ccn1 [Protionamide (Prothionamide)]	0.749	0.698
Cc1cc(CC(=O)O)n(C)c1C(=O)c1ccc(Cl)cc1	0.288	0.63
CN/C(=N\CCSCc1nc[nH]c1C)NC#N	0.567	1.05
NC(=O)C1(N2CCCCC2)CCN(CCCC(=O)c2ccc(F)cc2)CC1	0.529	0.733
COc1ccc(CC2c3cc(OC)c(OC)cc3CC[N+]2(C)CCC(=O)OCCCCCOC(=O)CC[N+]2(C)CCc3cc(OC)c(OC)cc3C2Cc2ccc(OC)c(OC)c2)cc1OC (stereo not drawn)	0.325	0.862
COc1ccc2[nH]c([S@@+]([O-])Cc3ncc(C)c(OC)c3C)nc2c1	0.281	1.15
CCCCCCCCCCCCCCCCCCCCCCO	0.3	0.765
CC(=O)O[C@]1(C(C)=O)CC[C@H]2[C@@H]3C=C(C)C4=CC(=O)CC[C@]4(C)[C@H]3CC[C@@]21C	0.381	0.78
c1ccc(CC2=NCCN2)cc1	0.234	0.835
O=C(NCC(O)CO)c1c(I)c(C(=O)NCC(O)CO)c(I)c(N(CCO)C(=O)CO)c1I (stereo not drawn)	0.368	1.04
Cc1nnc(C(=O)NC(C)(C)c2nc(C(=O)NCc3ccc(F)cc3)c(O)c(=O)n2C)o1 [Raltegravir (MK-0518)]	0.051	0.507
CNC(=O)c1ccc(N2C(=S)N(c3ccc(C#N)c(C(F)(F)F)c3)C(=O)C2(C)C)cc1F [MDV3100 (Enzalutamide)]	0.245	0.592
CCOC(=O)O[C@]1(C(=O)COC(=O)CC)CC[C@H]2[C@@H]3CCC4=CC(=O)C=C[C@]4(C)[C@H]3[C@@H](O)C[C@@]21C	0.129	1.07
O=c1[nH]cnc2c1ncn2[C@@H]1O[C@H](CO)[C@@H](O)[C@H]1O [Inosine]	0.197	0.97
CO/N=C(\C(=O)N[C@@H]1C(=O)N2C(C(=O)O)=C(C[N+]3(C)CCCC3)CS[C@H]12)c1csc(N)n1	0.0193	0.073
C#C[C@]1(OC(C)=O)CC[C@H]2[C@@H]3CCC4=CC(=NO)CC[C@@H]4[C@H]3CC[C@@]21CC (mixture of isomers)	0.0291	0.642
N#Cc1ccc2[nH]cc(CCCCN3CCN(c4ccc5oc(C(N)=O)cc5c4)CC3)c2c1	0.0415	0.987
Cn1nnc2c(C(N)=O)ncn2c1=O [Temozolomide]	0.456	1.11
N[C@@H](CC(=O)N1CCn2c(nnc2C(F)(F)F)C1)Cc1cc(F)c(F)cc1F	0.306	0.577
Cc1ccc(C(=O)Nc2ccc(S(=O)(=O)O)c3cc(S(=O)(=O)O)cc(S(=O)(=O)O)c23)cc1NC(=O)c1cccc(NC(=O)Nc2cccc(C(=O)Nc3cc(C(=O)Nc4ccc(S(=O)(=O)O)c5cc(S(=O)(=O)O)cc(S(=O)(=O)O)c45)ccc3C)c2)c1	0.319	0.63
CCCN(CCC)CCc1cccc2c1CC(=O)N2	0.224	1.03
